# Results as given in ChEMBL document CHEMBL1201862, “PubChem BioAssay data set” (2004).
# About 1,900 (0.47%) of roughly 400,000 compounds were called active. Roughly 14% stayed inconclusive and do not appear here. How the calls were made is not given here. The sample as a whole holds a higher share of actives than the screen did.
# Biological target: Ataxin-2 (Homo sapiens) (UniProt Q99700)
# Test: qHTS for Inhibitors of ATXN expression.
# Assay type: functional
# Ataxin-2 (Homo sapiens), sequence (Q99700 whole entry): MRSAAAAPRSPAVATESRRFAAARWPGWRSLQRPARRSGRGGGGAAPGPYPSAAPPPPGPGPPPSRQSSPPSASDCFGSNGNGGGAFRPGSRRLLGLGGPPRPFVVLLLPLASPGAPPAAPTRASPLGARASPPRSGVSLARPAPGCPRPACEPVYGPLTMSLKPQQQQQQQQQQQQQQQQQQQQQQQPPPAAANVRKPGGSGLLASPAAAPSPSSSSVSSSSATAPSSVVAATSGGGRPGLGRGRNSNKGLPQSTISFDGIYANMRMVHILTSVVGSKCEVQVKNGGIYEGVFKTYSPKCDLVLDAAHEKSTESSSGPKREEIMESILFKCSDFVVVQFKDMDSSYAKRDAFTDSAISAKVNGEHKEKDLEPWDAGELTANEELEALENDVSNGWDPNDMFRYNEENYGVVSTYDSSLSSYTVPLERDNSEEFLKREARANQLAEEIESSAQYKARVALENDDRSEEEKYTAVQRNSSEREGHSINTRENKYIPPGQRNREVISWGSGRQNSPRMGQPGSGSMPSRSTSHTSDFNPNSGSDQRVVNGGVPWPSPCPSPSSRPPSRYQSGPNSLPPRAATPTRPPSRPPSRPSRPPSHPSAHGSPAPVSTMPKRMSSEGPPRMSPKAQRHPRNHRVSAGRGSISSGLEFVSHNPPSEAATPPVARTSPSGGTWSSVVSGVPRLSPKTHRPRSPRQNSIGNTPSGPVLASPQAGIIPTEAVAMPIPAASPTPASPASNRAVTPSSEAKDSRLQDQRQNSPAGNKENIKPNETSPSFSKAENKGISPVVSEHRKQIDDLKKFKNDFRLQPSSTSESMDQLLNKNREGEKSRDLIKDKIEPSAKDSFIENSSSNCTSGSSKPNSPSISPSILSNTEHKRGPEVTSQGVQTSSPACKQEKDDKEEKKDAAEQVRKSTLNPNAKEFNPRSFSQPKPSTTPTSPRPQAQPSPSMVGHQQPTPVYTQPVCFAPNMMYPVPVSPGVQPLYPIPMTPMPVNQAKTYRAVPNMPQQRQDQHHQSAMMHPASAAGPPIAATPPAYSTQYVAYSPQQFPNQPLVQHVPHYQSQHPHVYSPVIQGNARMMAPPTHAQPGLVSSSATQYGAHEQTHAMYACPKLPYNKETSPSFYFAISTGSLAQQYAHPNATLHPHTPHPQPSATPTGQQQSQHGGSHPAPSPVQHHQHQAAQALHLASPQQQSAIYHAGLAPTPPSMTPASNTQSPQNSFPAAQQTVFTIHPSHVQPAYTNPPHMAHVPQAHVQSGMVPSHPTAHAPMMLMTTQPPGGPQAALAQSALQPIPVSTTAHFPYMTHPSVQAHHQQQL
row,SMILES,Potency
1,Nc1c2c(nc3ccccc13)CCN(Cc1ccccc1)C2,inactive
2,NNC(=O)CN1C(=O)CN=C(c2ccccc2)c2cc(Br)ccc21,inactive
3,Cn1c(=O)oc2cc(NC(=O)CCl)ccc21,31.6 µM (active)
4,CN1C(=O)/C(=C/c2cccn2-c2ccc3ccccc3c2)C(=O)NC1=S,39.8 µM (active)
5,CCOc1ccc(C(=O)Nc2cccc(C(=O)OCc3cc(=O)n4nc(C5CC5)sc4n3)c2)cc1,3.55 µM (active)
6,CCC(C)NC(=O)c1c(N)n(CCCOC)c2nc3ccccc3nc12 (centres undefined),inactive
7,CN(C)c1ccc(C=C2C(=O)NC(=S)NC2=O)cc1,44.7 µM (active)
8,O=C1NC(=O)C(=Cc2ccc(-c3ccccc3[N+](=O)[O-])o2)C(=O)N1,inactive
9,CN(C)CC(C(=O)Cc1ccccc1)c1ccccc1 (centres undefined),25.1 µM (active)
10,Cc1ccccc1NC(=NCCCN1CC1)Nc1ccccc1C,9.47 µM (active)
11,CCCCCn1c(=O)c(C(=O)NCc2ccccc2Cl)c(O)c2ccccc21,inactive
12,CC(=O)OC(C)(C)/C=C/C(=O)[C@](C)(O)[C@H]1[C@H](O)C[C@@]2(C)[C@@H]3CC=C4[C@H](C[C@H](O)C(=O)C4(C)C)[C@]3(C)C(=O)C[C@]12C,39.8 µM (active)
13,O=C1C2(Cl)C3(Cl)C4(Cl)C(Cl)(Cl)C5(Cl)C3(Cl)C1(Cl)C5(Cl)C24Cl (centres undefined),39.8 µM (active)
14,Cc1n[nH]c2ccc(-c3cncc(OC[C@@H](N)Cc4c[nH]c5ccccc45)c3)cc12,11.2 µM (active)
15,CCC(C)NC(=O)c1c(N)n(CC2CCCO2)c2nc3ccccc3nc12 (centres undefined),inactive
16,CCOc1c(Cl)cc(CNC(C)C(O)c2ccccc2)cc1OC (centres undefined),inactive
17,O=C1NC(=O)N(CCc2ccc(F)cc2)C(=O)/C1=C/NNC(=O)c1ccncc1,inactive
18,O=C(NCCc1ccccc1)[C@@H]1CC=C[C@@H]2CCN(Cc3ccc(Cl)c(Cl)c3)C(=O)[C@@H]21,25.1 µM (active)
19,CCn1nc(-c2ccccc2)nc2c(=O)n(C)c(=O)nc1-2,20 µM (active)
20,COP(=O)(OC)c1nc(-c2ccc([N+](=O)[O-])cc2)oc1N1CCCCC1,inactive
21,O=C1NCN(c2ccccc2)C12CCN(C(c1cccc3ccccc13)c1nnnn1Cc1ccccc1)CC2 (centres undefined),39.8 µM (active)
22,COc1cccc(C(=O)NCc2nc(-c3cccc(NC(=O)c4ccoc4C)c3)oc2C)c1OC,28.2 µM (active)
23,C=CC[N+]1(C)C2CCC1CC(O)C2 (centres undefined),inactive
24,CCOC(=O)c1c(N)n(Cc2ccco2)c2nc3ccccc3nc12,inactive
